# CIT2-GFP yeast – modulators of TOR pathway CIT2-GFP in S. cerevisiae; GFP response vs DMSO, % at 10 µM; hit rate 0.065% among 320,000; S. cerevisiae CIT2-GFP strain, flow cytometry, 3 h; 100 means same as DMSO wells;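 active means GFP response relative to DMSO above a set limit, near the screen mean plus 3 SD, cut at about 150% in these data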;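 further: ratio of well median GFP fluorescence to mean of DMSO wells on the plate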
# MEP2 TOR yeast – yeast TOR pathway MEP2-GFP modulation | S. cerevisiae MEP2-GFP strain, flow cytometry GFP, 3 h; 100% = DMSO control level | GFP response vs DMSO, % at 10 µM | hit rate 0.51% among 330,000 | AID 2016;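 active means GFP response versus DMSO above a set limit, roughly screen mean plus 3 SD, cut at about 180% in these data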;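 further: median GFP fluorescence of the barcode-gated MEP2-GFP cells per well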
# LAP4-GFP MLPCN – alters LAP4-GFP fluorescence in TOR pathway yeast screen | S. cerevisiae LAP4-GFP multiplex, flow cytometry GFP, 3 h; median GFP as percent of DMSO wells | AID 2023 | hit rate 0.34% among 320,000 | GFP response vs DMSO, % at 10 µM;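 active means GFP response vs DMSO above a set limit, about the screen mean plus 3 SD, cut at about 150% in these data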
# RPL19A-GFP yeast – alters RPL19A-GFP fluorescence in TOR pathway yeast screen; S. cerevisiae RPL19A-GFP strain, flow cytometry, 3 h; hits give low values; percent response vs DMSO, % at 10 µM; hit rate 0.3% among 330,000;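 active means percent response vs DMSO below 50%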;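 further: median channel GFP fluorescence of the barcoded RPL19A-GFP strain; lower means less RPL19A-GFP as with rapamycin TOR inhibition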
# AGP1 TOR yeast – yeast TOR pathway AGP1-GFP modulation. S. cerevisiae AGP1-GFP multiplex flow cytometry, 3 h; GFP as percent of DMSO wells. GFP response vs DMSO, % at 10 µM. hit rate 0.02% among 320,000. AID 2066;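 active means GFP response relative to DMSO above a set limit, near screen average plus 3 SD, cut at about 150% in these data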;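 further: median GFP channel fluorescence of the gated AGP1 strain per well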
# LAP4-GFP pick2 – second confirmation of modulators of TOR reporter LAP4-GFP in yeast; S. cerevisiae LAP4-GFP strain, flow cytometry GFP, 3 h; shares compounds with LAP4-GFP MLPCN; hit rate 20% among 590; GFP response vs DMSO, % at 10 µM; AID 2621;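 active means GFP signal as percent of the solvent control above about 150%, meaning raised reporter expression, limit read from the data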
# MEP2-GFP pick2 – yeast MEP2-GFP modulation, second cherry pick | GFP response vs DMSO, % at 10 µM | hit rate 10% among 590 | shares compounds with LAP4-GFP MLPCN | S. cerevisiae MEP2-GFP strain, flow cytometry GFP, 3 h;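 active means GFP signal above 150% of the solvent control wells, that is a rise of more than half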;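 further: median channel GFP fluorescence of all gated yeast cells per well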
# RPL19A GFP CP2 – second confirmation of modulators of TOR reporter RPL19A-GFP in yeast; shares compounds with LAP4-GFP MLPCN; S. cerevisiae RPL19A-GFP strain, flow cytometry GFP, 3 h; hits give low values; 100% means same as DMSO wells; GFP response vs DMSO, % at 10 µM; hit rate 3% among 590;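 active means under 65% GFP response relative to DMSO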;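 further: median GFP channel fluorescence per well over the all cells gate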
# CIT2 GFP CP2 – second confirmation of modulators of TOR reporter CIT2-GFP in yeast; shares compounds with LAP4-GFP MLPCN; S. cerevisiae CIT2-GFP strain, flow cytometry GFP, 3 h; DMSO control wells read 100%; GFP response vs DMSO, % at 10 µM; hit rate 8% among 590; AID 2624;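 active means GFP response vs DMSO above about 150%, limit read from the data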;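 further: median green fluorescence per well over all gated yeast cells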
# AGP1-GFP pick2 – reconfirmed modulator of AGP1-GFP TOR reporter in yeast. 590 tested, under 10 active. percent response vs DMSO, % at 10 µM. shares compounds with LAP4-GFP MLPCN. S. cerevisiae AGP1-GFP strain, flow cytometry GFP, 3 h;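 active means over 150 percent of DMSO response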;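 further: median GFP channel fluorescence over all cells without mother daughter split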
# s288c autofluor – counter-screen for compound autofluorescence in yeast s288c cells. AID 2757. shares compounds with LAP4-GFP MLPCN. S. cerevisiae s288c, 520 nm autofluorescence, flow cytometry, 3 h; hits give high values; zero means same as solvent-only cells. fluorescence change (kMESF span) at 33 µM. 610 tested, under 10 active;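 active means fluorescence span over the dose series, or activity score, above about 33, limit read from the data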
# Hits are given with their value; – = inactive; · = not tested or not shown; [ ] = dose if it differs, or a comment. This is a sample that favours compounds with a hit; in the whole collection about 0.93% have one here.
SMILES,CIT2-GFP yeast,MEP2 TOR yeast,LAP4-GFP MLPCN,RPL19A-GFP yeast,AGP1 TOR yeast,LAP4-GFP pick2,MEP2-GFP pick2,RPL19A GFP CP2,CIT2 GFP CP2,AGP1-GFP pick2,others
O=C1ON=C(c2ccccc2)/C1=C/c1ccc(O)c(O)c1,–,–,–,–,–,·,·,·,·,·,
C/C(=N\Nc1ccc(S(=O)(=O)N2CCCCC2)cn1)c1cccc(Br)c1,–,–,–,–,–,·,·,·,·,·,
CCn1nc(C)c(CN2CCC(C(=O)Nc3cccc(-c4cccc(Cl)c4)c3)CC2)c1C,–,–,–,–,–,·,·,·,·,·,
O=C(NCCN1CCCC1)c1ccc(Cn2c(=S)[nH]c3cc4c(cc3c2=O)OCO4)cc1,–,–,153,–,–,–,–,–,–,–,
COc1ccc(C=C2C(=O)c3ccccc3C2=O)cc1O,–,–,–,–,–,–,–,–,–,–,s288c autofluor=–
Cc1ccc(/C=C/C(=O)N2CCc3ccccc32)o1,–,–,168[may fluoresce green],–,–,–,–,–,–,–,
Cc1ccc2nc3c(cc(C(=O)NCC4CCCO4)c(=N)n3C3CCCC3)c(=O)n2c1 (stereo unspecified),–,–,–,–,–,–,–,–,–,–,
CN(C)/C=C/C(=O)c1ccc(-c2ccc(Cl)cc2Cl)o1,–,–,–,–,–,159,–,–,154,–,s288c autofluor=–
CC(=O)NCC1CCCN(Cc2cn(-c3ccccc3)nc2-c2ccc3c(c2)OCO3)C1 (stereo unspecified),–,–,192,–,–,–,–,–,–,–,
Oc1ccc(COCc2ccccc2)c2cccnc12,–,–,160,–,–,·,·,·,·,·,s288c autofluor=–
Nc1nonc1C(=O)N/N=C\c1cc2c(cc1Cl)OCO2,–,–,–,–,–,·,·,·,·,·,
FC(F)(F)c1ccccc1-n1ccnc1,–,–,–,–,–,·,·,·,·,·,
CCCCCOc1ccc(C(=O)Nc2ccc(N3CCOCC3)cc2N2CCOCC2)cc1,–,–,–,–,–,·,·,·,·,·,
COc1ccccc1[C@@]1(C)ON(c2ccccc2C(F)(F)F)C1=O,–,–,155,–,–,–,–,–,–,–,s288c autofluor=–
COC(=O)c1cc(N2C(=O)C3C(C2=O)C2(C)C=CC3(C)O2)ccc1Cl (stereo unspecified),–,–,162,–,–,·,·,·,·,·,s288c autofluor=–
CC(C)Cn1c(=O)c(C(=O)Nc2ccncc2)c(O)c2ccccc21,–,–,–,48.1,–,·,·,·,·,·,s288c autofluor=–
Cc1ccc(Cl)cc1NC(=O)CN1C(=O)NC(C)(C2CC2)C1=O (stereo unspecified),–,–,150.8,–,–,–,–,–,–,–,
COCC1CCN(C(=O)C2CCC(=O)N(Cc3cccc(F)c3)C2)CC1 (stereo unspecified),–,–,–,–,–,·,·,·,·,·,
Cc1ccc(/C=C2\C(=O)ON=C2c2ccccc2)o1,–,–,–,–,–,·,·,·,·,·,
Cc1ccc(C(=O)OCC(=O)NCc2ccco2)cc1C,–,–,–,–,–,·,·,·,·,·,
